# This is one part of a sample in which the strongest signals are shown more often than they occur.
# B1: SRA-1 (Homo sapiens), P21757 (protein)
# chain: MEQWDHFHNQQEDTDSCSESVKFDARSMTALLPPNPKNSPSLQEKLKSFKAALIALYLLVFAVLIPLIGIVAAQLLKWETKNCSVSSTNANDITQSLTGKGNDSEEEMRFQEVFMEHMSNMEKRIQHILDMEANLMDTEHFQNFSMTTDQRFNDILLQLSTLFSSVQGHGNAIDEISKSLISLNTTLLDLQLNIENLNGKIQENTFKQQEEISKLEERVYNVSAEIMAMKEEQVHLEQEIKGEVKVLNNITNDLRLKDWEHSQTLRNITLIQGPPGPPGEKGDRGPTGESGPRGFPGPIGPPGLKGDRGAIGFPGSRGLPGYAGRPGNSGPKGQKGEKGSGNTLTPFTKVRLVGGSGPHEGRVEILHSGQWGTICDDRWEVRVGQVVCRSLGYPGVQAVHKAAHFGQGTGPIWLNEVFCFGRESSIEECKIRQWGTRACSHSEDAGVTCTL
# How the values were obtained:
# Test in all cases: glycan array binding signal (z-score within array); higher = stronger binding
# Details in all cases: glycan notation: IUPAC condensed, linker removed
# [1] = target: Fuc(a1-2)Gal(b1-3)GlcNAc(b1-3)[Gal(b1-4)GlcNAc(b1-6)]Gal(b1-4)Glc
# Procedure, shortened: (§1)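 Negative Z-scores can be read as non-binding. The Z-score is calculated within each array and then averaged across arrays of one protein sequence at different concentrations or buffers and across linkers. Arrays, 3228 in all, were curated from the Consortium for Functional Glycomics database and kept only where the protein sequence was available.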
# [2] = target: Fuc(a1-2)Gal(b1-4)GlcNAc(b1-2)Man(a1-3)[Fuc(a1-2)Gal(b1-4)GlcNAc(b1-2)Man(a1-6)]Man(b1-4)GlcNAc(b1-4)[Fuc(a1-6)]GlcNAc
# Procedure, shortened: as §1
# [3] = target: Fuc(a1-2)Gal(b1-4)GlcNAc(b1-3)Gal(b1-4)GlcNAc(b1-2)Man(a1-3)[Fuc(a1-2)Gal(b1-4)GlcNAc(b1-3)Gal(b1-4)GlcNAc(b1-2)Man(a1-6)]Man(b1-4)GlcNAc(b1-4)GlcNAc
# Procedure, shortened: as §1
# [4] = target: Fuc(a1-2)Gal(b1-4)GlcNAc(b1-3)[Fuc(a1-2)Gal(b1-4)GlcNAc(b1-6)]GalNAc
# Procedure, shortened: as §1
# [5] = target: Fuc(a1-2)Gal(b1-4)[Fuc(a1-3)]GlcNAc(b1-3)[Neu5Ac(a2-6)Gal(b1-4)GlcNAc(b1-6)]Gal(b1-4)Glc
# Procedure, shortened: as §1
# [6] = target: Fuc(a1-2)[Gal(a1-3)]Gal(b1-3)GlcNAc(b1-3)GalNAc
# Procedure, shortened: as §1
# [7] = target: Fuc(a1-2)[GalNAc(a1-3)]Gal(b1-3)GalNAc(b1-3)Gal(a1-4)Gal(b1-4)Glc
# Procedure, shortened: as §1
# [8] = target: Fuc(a1-2)[GalNAc(a1-3)]Gal(b1-3)GlcNAc(b1-2)Man(a1-3)[Fuc(a1-2)[GalNAc(a1-3)]Gal(b1-3)GlcNAc(b1-2)Man(a1-6)]Man(b1-4)GlcNAc(b1-4)GlcNAc
# Procedure, shortened: as §1
# [9] = target: Fuc(a1-2)[GalNAc(a1-3)]Gal(b1-4)[Fuc(a1-3)]GlcNAc
# Procedure, shortened: as §1
# [10] = target: Fuc(a1-2)[GalNAc(a1-3)]Gal(b1-4)[Fuc(a1-3)]GlcNAc(b1-3)GalNAc
# Procedure, shortened: as §1
# [11] = target: Fuc(a1-3)[Gal(b1-4)]Glc6S
# Procedure, shortened: as §1
# [12] = target: Fuc(a1-3)[Gal(b1-4)]GlcNAc(b1-6)GalNAc
# Procedure, shortened: as §1
# [13] = target: Fuc(a1-3)[Gal(b1-4)]GlcNAc(b1-6)[Gal(b1-3)GlcNAc(b1-3)]Gal(b1-4)Glc
# Procedure, shortened: as §1
# [14] = target: Fuc(a1-3)[Gal3S(b1-4)]GlcNAc6S
# Procedure, shortened: as §1
# [15] = target: Fuc(a1-3)[GalNAc(b1-4)]GlcNAc
# Procedure, shortened: as §1
# Gal(a1-3)Gal(b1-4)GlcNAc = target: Gal(a1-3)Gal(b1-4)GlcNAc
# Procedure, shortened: as §1
# Gal(a1-4)Gal(b1-4)Glc = target: Gal(a1-4)Gal(b1-4)Glc
# Procedure, shortened: as §1
# [16] = target: Gal(b1-3)GalNAc(a1-3)[Fuc(a1-2)]Gal(b1-4)GlcNAc
# Procedure, shortened: as §1
# [17] = target: Gal(b1-4)GlcNAc(b1-2)[Gal(b1-4)GlcNAc(b1-6)]Man(a1-6)[GlcNAc(b1-4)][Gal(b1-4)GlcNAc(b1-2)[Gal(b1-4)GlcNAc(b1-4)]Man(a1-3)]Man(b1-4)GlcNAc(b1-4)[Fuc(a1-6)]GlcNAc
# Procedure, shortened: as §1
# [18] = target: Gal(b1-4)GlcNAc(b1-3)Gal(b1-4)GlcNAc(b1-2)Man(a1-3)[Gal(b1-4)GlcNAc(b1-3)Gal(b1-4)GlcNAc(b1-2)Man(a1-6)]Man(b1-4)GlcNAc(b1-4)GlcNAc
# Procedure, shortened: as §1
# [19] = target: Gal(b1-4)GlcNAc(b1-3)Gal(b1-4)GlcNAc(b1-3)Gal(b1-4)GlcNAc
# Procedure, shortened: as §1
# [20] = target: Gal(b1-4)GlcNAc(b1-3)Gal(b1-4)GlcNAc(b1-6)[Gal(b1-3)]GalNAc
# Procedure, shortened: as §1
# [21] = target: Gal(b1-4)GlcNAc(b1-6)GalNAc
# Procedure, shortened: as §1
# Gal3S6S(b1-4)GlcNAc = target: Gal3S6S(b1-4)GlcNAc
# Procedure, shortened: as §1
# [22] = target: GalNAc(b1-3)Gal(a1-4)Gal(b1-4)GlcNAc
# Procedure, shortened: as §1
# GalNAc(b1-4)GlcNAc = target: GalNAc(b1-4)GlcNAc
# Procedure, shortened: as §1
# [23] = target: Glc(a1-6)Glc(a1-6)Glc(a1-6)Glc
# Procedure, shortened: as §1
# [24] = target: GlcNAc(a1-4)Gal(b1-4)GlcNAc
# Procedure, shortened: as §1
# [25] = target: GlcNAc(b1-2)[GlcNAc(b1-4)]Man(a1-3)[GlcNAc(b1-4)][GlcNAc(b1-2)[GlcNAc(b1-6)]Man(a1-6)]Man(b1-4)GlcNAc(b1-4)[Fuc(a1-6)]GlcNAc
# Procedure, shortened: as §1
# [26] = target: GlcNAc(b1-2)[GlcNAc(b1-6)]Man(a1-6)[GlcNAc(b1-2)Man(a1-3)]Man(b1-4)GlcNAc(b1-4)[Fuc(a1-6)]GlcNAc
# Procedure, shortened: as §1
# [27] = target: GlcNAc(b1-3)Gal(b1-4)GlcNAc(b1-2)Man(a1-3)[GlcNAc(b1-3)Gal(b1-4)GlcNAc(b1-2)Man(a1-6)]Man(b1-4)GlcNAc(b1-4)GlcNAc
# Procedure, shortened: as §1
# [28] = target: GlcNAc(b1-3)Gal(b1-4)GlcNAc(b1-3)Gal(b1-4)GlcNAc(b1-3)GalNAc
# Procedure, shortened: as §1
# [29] = target: GlcNAc(b1-6)Gal(b1-4)GlcNAc
# Procedure, shortened: as §1
# [30] = target: Man(a1-2)Man(a1-2)Man(a1-3)Man
# Procedure, shortened: as §1
# [31] = target: Man(a1-3)[Man(a1-6)]Man(b1-4)GlcNAc(b1-4)[Fuc(a1-6)]GlcNAc
# Procedure, shortened: as §1
# [32] = target: Neu5Ac(a2-3)Gal(b1-4)GlcNAc(b1-2)[Neu5Ac(a2-3)Gal(b1-4)GlcNAc(b1-6)]Man(a1-6)[Neu5Ac(a2-3)Gal(b1-4)GlcNAc(b1-2)Man(a1-3)][GlcNAc(b1-4)]Man(b1-4)GlcNAc(b1-4)GlcNAc
# Procedure, shortened: as §1
# [33] = target: Neu5Ac(a2-3)Gal(b1-4)GlcNAc(b1-3)Gal(b1-4)GlcNAc
# Procedure, shortened: as §1
# [34] = target: Neu5Ac(a2-3)Gal(b1-4)GlcNAc(b1-3)Gal(b1-4)GlcNAc(b1-3)[Neu5Ac(a2-3)Gal(b1-4)GlcNAc(b1-3)Gal(b1-4)GlcNAc(b1-6)]GalNAc
# Procedure, shortened: as §1
# [35] = target: Neu5Ac(a2-3)Gal(b1-4)[Fuc(a1-3)]GlcNAc(b1-3)GalNAc
# Procedure, shortened: as §1
# [36] = target: Neu5Ac(a2-3)Gal(b1-4)[Fuc(a1-3)]GlcNAc(b1-6)[Gal(b1-3)]GalNAc
# Procedure, shortened: as §1
# Neu5Ac(a2-3)GalNAc = target: Neu5Ac(a2-3)GalNAc
# Procedure, shortened: as §1
# [37] = target: Neu5Ac(a2-6)Gal(b1-4)GlcNAc(b1-2)Man(a1-3)[GlcNAc(b1-4)][Neu5Ac(a2-6)Gal(b1-4)GlcNAc(b1-2)Man(a1-6)]Man(b1-4)GlcNAc(b1-4)GlcNAc
# Procedure, shortened: as §1
# [38] = target: Neu5Ac(a2-6)Gal(b1-4)GlcNAc(b1-2)Man(a1-6)Man(b1-4)GlcNAc(b1-4)GlcNAc
# Procedure, shortened: as §1
# [39] = target: Neu5Ac(a2-6)Gal(b1-4)GlcNAc(b1-3)GalNAc
# Procedure, shortened: as §1
# [40] = target: Neu5Gc(a2-3)Gal(b1-4)GlcNAc(b1-3)Gal(b1-4)GlcNAc(b1-2)Man(a1-3)[Neu5Gc(a2-3)Gal(b1-4)GlcNAc(b1-3)Gal(b1-4)GlcNAc(b1-2)Man(a1-6)]Man(b1-4)GlcNAc(b1-4)GlcNAc
# Procedure, shortened: as §1
binder,measurement,setting,value
B1,glycan array binding signal (z-score),[1],-0.462
same,glycan array binding signal (z-score),[2],-0.606
same,glycan array binding signal (z-score),[3],0.064
same,glycan array binding signal (z-score),[4],1.17
same,glycan array binding signal (z-score),[5],0.274
same,glycan array binding signal (z-score),[6],-0.365
same,glycan array binding signal (z-score),[7],-0.415
same,glycan array binding signal (z-score),[8],0.613
same,glycan array binding signal (z-score),[9],1.28
same,glycan array binding signal (z-score),[10],21.8
same,glycan array binding signal (z-score),[11],1.43
same,glycan array binding signal (z-score),[12],-0.092
same,glycan array binding signal (z-score),[13],-0.456
same,glycan array binding signal (z-score),[14],0.048
same,glycan array binding signal (z-score),[15],1
same,glycan array binding signal (z-score),Gal(a1-3)Gal(b1-4)GlcNAc,-0.529
same,glycan array binding signal (z-score),Gal(a1-4)Gal(b1-4)Glc,4.58
same,glycan array binding signal (z-score),[16],0.047
same,glycan array binding signal (z-score),[17],-0.205
same,glycan array binding signal (z-score),[18],0.208
same,glycan array binding signal (z-score),[19],-0.32
same,glycan array binding signal (z-score),[20],-0.129
same,glycan array binding signal (z-score),[21],0.967
same,glycan array binding signal (z-score),Gal3S6S(b1-4)GlcNAc,0.399
same,glycan array binding signal (z-score),[22],1.15
same,glycan array binding signal (z-score),GalNAc(b1-4)GlcNAc,1.24
same,glycan array binding signal (z-score),[23],0.295
same,glycan array binding signal (z-score),[24],-0.118
same,glycan array binding signal (z-score),[25],-0.311
same,glycan array binding signal (z-score),[26],0.625
same,glycan array binding signal (z-score),[27],-0.204
same,glycan array binding signal (z-score),[28],0.215
same,glycan array binding signal (z-score),[29],0.773
same,glycan array binding signal (z-score),[30],-0.235
same,glycan array binding signal (z-score),[31],-0.293
same,glycan array binding signal (z-score),[32],-0.583
same,glycan array binding signal (z-score),[33],0.027
same,glycan array binding signal (z-score),[34],0.253
same,glycan array binding signal (z-score),[35],1.05
same,glycan array binding signal (z-score),[36],1.18
same,glycan array binding signal (z-score),Neu5Ac(a2-3)GalNAc,-0.364
same,glycan array binding signal (z-score),[37],-0.341
same,glycan array binding signal (z-score),[38],0.243
same,glycan array binding signal (z-score),[39],-0.285
same,glycan array binding signal (z-score),[40],0.684

# Reference: the supplement of paper PMC8728848
